Compounds with a hit are over-represented: about 6.6% of the library has one in this group of screens.
MCF10A rereplic: inducers of DNA re-replication in MCF 10A breast cells; Potency, µM (series often up to 46.1 µM), for inactives: at the highest dose activity, positive = re-replication, usual class: activators; MCF 10A DNA re-replication, Hoechst nuclear intensity, 48 h; 350,000 compounds, 2.9% hits; further: % of control where 0% means no effect; nearly all actives have a fitted effect of over 50% in size
KB-V1 MDR tox: kills drug-selected multidrug resistant KB-V1 cells | KB-V1 MDR cells viability, CellTiter-Glo, 72 h | Potency, µM (series often up to 46.1 µM), hits mostly cytotoxic | 400,000 compounds, 3.4% hits | AID 1347076; further: on the % scale 0 is the no-effect control and ±100 the full control effect; nearly all actives have a fitted effect of over 60% in size
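KB-V1 MDR subline cells in DMEM (phenol-red free, 10% FBS) exposed to compounds in qHTS concentration series for 72 h at 37 degrees C. Viability read by CellTiter-Glo luminescence; concentration-effect curves fitted after normalization and correction.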
RGS4 inh: blocks human RGS4-accelerated GTP hydrolysis. P49798. Transcreener GDP fluorescence polarization, RGS4-accelerated GTP hydrolysis. Potency, µM (titrated, usually from 114 µM), without a hit: at the top dose activity change, negative = inhibition, most hits filed as inhibitors. 390,000 compounds, 0.039% hits. AID 504845; further: on the % scale 0 is the no-effect control and ±100 the full control effect; nearly all actives have a fitted effect of over 75% in size
Target sequence (P49798 whole entry, looked up): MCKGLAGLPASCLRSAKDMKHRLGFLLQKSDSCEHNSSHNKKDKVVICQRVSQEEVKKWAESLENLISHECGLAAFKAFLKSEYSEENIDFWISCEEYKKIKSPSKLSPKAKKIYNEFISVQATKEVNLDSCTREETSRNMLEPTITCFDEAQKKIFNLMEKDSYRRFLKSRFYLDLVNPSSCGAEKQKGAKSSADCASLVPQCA
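MLSMR compounds (23 nl, pin-transferred) preincubated 10 min at room temperature with a 500nM (2x) first reagent, then RGS4 at 900nM (2x) plus Transcreener GDP mix added; fluorescence polarization (620/688 nm) read before and after 90 min at 30 °C.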
KB-3-1 cytotox: kills parental KB-3-1 adenocarcinoma cells; KB-3-1 viability, CellTiter-Glo ATP luminescence, 72 h; Potency, µM (top dose mostly 46.1 µM), most hits filed as cytotoxic; 400,000 compounds, 1.4% hits; further: on the % scale 0 is the no-effect control and ±100 the full control effect; nearly all actives have a fitted effect of over 60% in size
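Parental KB-3-1 viability, qHTS format: 72 h compound exposure, 37 °C; CellTiter-Glo; media-only wells and DMSO plates as controls; concentration-effect fits on corrected data.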
SW480 rereplic: induces DNA re-replication in SW480 colon adenocarcinoma cells; SW480 DNA re-replication, Hoechst DNA content imaging, 48 h; Potency, µM (top dose mostly 46.1 µM), inactives show top-dose re-replication activation, usual class: activators; 340,000 compounds, 1.8% hits; further: % of control where 0% means no effect; nearly all actives have a fitted effect of over 55% in size
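Quantitative HTS format with DMSO vehicle controls; 48 hr drug incubation at 37 C, then 40 min Hoechst staining and scanning imager measurement at 405 nm excitation.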
PTAP TSG101 blk: blocks PTAP/TSG101 interaction to inhibit HIV-1 budding; Q99816; Fluorescence polarization, FITC-PTAP peptide / Tsg101 binding; Potency, µM (top dose mostly 115 µM), for inactives: top-dose activity change, negative = inhibition, actives largely listed as inhibitors; 340,000 tested, under 10 active; AID 493005; active means well fitted inhibition curve with a large enough effect in the main read-out, with a control signal flat, not every such curve was filed as active; inconclusive means small, poorly fitted or top-dose-only effect, or effect the other way, or a change in a side signal; inactive means no such curve, though single readings can be large or run the other way; further: % of control where 0% means no effect
Target sequence (Q99816 whole entry, looked up): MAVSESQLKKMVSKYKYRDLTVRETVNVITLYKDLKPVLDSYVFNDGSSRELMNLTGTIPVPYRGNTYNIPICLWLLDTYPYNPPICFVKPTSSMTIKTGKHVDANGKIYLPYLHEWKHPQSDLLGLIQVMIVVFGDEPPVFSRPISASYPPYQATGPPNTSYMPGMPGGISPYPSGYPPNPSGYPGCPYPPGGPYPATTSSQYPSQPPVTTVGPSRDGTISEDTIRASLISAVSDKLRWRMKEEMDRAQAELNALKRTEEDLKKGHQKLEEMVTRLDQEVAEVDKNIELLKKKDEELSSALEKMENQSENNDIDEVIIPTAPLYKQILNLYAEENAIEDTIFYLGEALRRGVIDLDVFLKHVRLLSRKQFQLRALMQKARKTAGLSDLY
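Compounds were pin-transferred onto Tsg101 binding domain (10 uM final) in HEPES pH 7.5 buffer, then FITC-PTAP peptide was added at 50 nM final. After 20 min at RT, polarization reported peptide displacement across a qHTS concentration series.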
The depositor's hits bear a star; i = inactive; ? = inconclusive; nt = no result shown; [ ] = dose if it differs, or a comment. Unless noted, the call rests on the fitted dose curve; in most records, active means well fitted curve in the direction sought with a large enough effect; inconclusive means small, poorly fitted or top-dose-only effect, or another doubt; inactive means no such curve, though single readings can be large; an effect the other way counts as inactive or inconclusive. Potency means the concentration at half of the fitted maximal effect.

SMILES | MCF10A rereplic | KB-V1 MDR tox | RGS4 inh | KB-3-1 cytotox | SW480 rereplic | PTAP TSG101 blk
O=C(CCC(=O)N1CC2CCCN2c2ccccc21)NCc1ccccc1F (stereo not given) | nt | i | -27% | i | nt | nt
Cc1sc2ccccc2[n+]1CCC[n+]1c(C)sc2ccccc21 | nt | i | nt | i | nt | nt
O=C(CCCn1c(=O)[nH]c2ccsc2c1=O)N1CCN(c2cccc(C(F)(F)F)c2)CC1 | nt | i | -2% | i | nt | nt
Cn1cc([N+](=O)[O-])c(C(=O)Nc2ccn(C34CC5CC(CC(C5)C3)C4)n2)n1 | ? | 15µM* | -32% | 4.6µM* | ? | 0%
COc1cccc(N2C(=O)CSC23C(=O)N(CC(=O)Nc2cccc(Cl)c2)c2ccccc23)c1 (stereo not given) | nt | ? | -19% | i | nt | nt
COc1ccc(OCCn2c(CCNC(=O)C3CCCCC3)nc3ccccc32)cc1 | nt | i | -13% | i | nt | nt
CC(C)CNC(=O)c1ccccc1NC(=O)CCSc1ccccc1 | ? | 21µM* | -22% | i | 1% | -4%
CCN(CC)CCNC(=O)c1ccc(NC(=O)c2ccc3c(c2)CCC3)cc1 | 15% | i | -10% | i | 18µM* | -1%
COc1cc(/C=C\c2ccc(OC)cc2OC)cc(OC)c1 | nt | nt | -151%[56.9 µM] | nt | nt | nt
O=C(CSc1nnnn1-c1ccc2c(c1)OCCO2)Nc1nc2c(s1)CCCC2 | 2% | 16µM* | 3% | i | -15% | -3%
CCC(=O)N1CCc2cc(S(=O)(=O)NC(Cc3ccccc3)C(=O)Nc3ccc(Cl)cc3)ccc21 (stereo not given) | nt | i | -10% | i | nt | nt
O=S(=O)(c1ccc(-c2cc(C(F)(F)F)on2)s1)N1CCN(c2ccc(F)cc2)CC1 | nt | nt | 12% | nt | nt | nt
Cc1ccc(S(=O)(=O)N2CCOCC2)cc1C(=O)OCC(=O)N1CCCCC1 | 13% | 18µM* | -10% | i | -4% | 0%
COc1cccc(C(C)=C2SC(=S)NC2=O)c1 | 5% | 21µM* | ? | i | -3% | -5%
O=C(Nc1cccnc1)c1sc(Nc2ccccc2)nc1-c1ccccc1 | 16µM* | 15µM* | -36% | ? | 13% | 1%
O=C(Nc1cccc(S(=O)(=O)N2CCOCC2)c1)c1ccc(Cl)nc1 | 24% | i | -35% | ? | -2% | -3%
COc1ccccc1C1Nc2c(sc3nc(C)cc(C)c23)C(=O)N1c1ccccc1 (stereo not given) | nt | nt | 24% | nt | nt | nt
CCC(C)(C)n1nnnc1CN1CCC(NC(=O)c2ccc(Br)cc2)CC1 | 6% | i | -6% | i | 2% | 0%
COc1ccc(CC2(CO)CCN(Cc3cc4ccccc4o3)CC2)cc1 | ? | ? | 8% | i | 8% | -4%
O=C1OCCN1C(=O)[C@H]1[C@H](c2ccccc2)C(c2ccccc2)=NN1c1ccccc1 | 21µM* | i | -1% | i | -5% | 15%
Cc1cc(NC(c2nnc(-c3ccccc3)o2)c2ccccc2F)ccc1Br (stereo not given) | nt | i | -9% | ? | nt | nt
CC(C)(C)c1ccc(-c2cc(-c3ccccc3O)[nH]n2)cc1 | 9.2µM* | ? | -1% | ? | ? | 0%
CC(C)c1ccc(NC(=O)Cn2cc(S(=O)(=O)Cc3cccc(Cl)c3)c3ccccc32)cc1 | nt | i | -1% | i | nt | nt
COc1ccc(-c2cc(NC=O)c3ncc(-c4cc(OC)c(OC)c(OC)c4)n3c2)cc1 | nt | 0.046µM* | nt | ? | nt | nt
Clc1nc(NCc2ccco2)c2[nH]cnc2n1 | nt | i | 0% | i | nt | nt
SMILES | MCF10A rereplic | KB-V1 MDR tox | RGS4 inh | KB-3-1 cytotox | SW480 rereplic | PTAP TSG101 blk
CSc1ccccc1NC(=O)CN(Cc1ccccc1)S(C)(=O)=O | 12% | 21µM* | -11% | i | 4% | -7%
CCOc1ccccc1CNC(=O)c1cc2cc(S(=O)(=O)N3CCCCC3)ccc2n1C | nt | nt | 4% | nt | nt | nt
COc1ccc(CCNC(=O)c2ccc(Cn3c(SCc4ccccc4)nc4cccnc43)cc2)cc1 | nt | i | -33% | i | nt | nt
O=C(CN1CCN(c2ccccn2)CC1)N1c2ccccc2Sc2ccc(C(F)(F)F)cc21 | 23% | ? | 3% | ? | ? | -1%
Cc1ccc(-c2nnc3sc(C4COc5ccccc5O4)nn23)cc1 (stereo not given) | 5% | i | -12% | i | -10% | -4%
CCC(=O)N1CCc2cc(Br)cc(S(=O)(=O)CCC(=O)N3CCN(c4ccccc4OC)CC3)c21 | nt | i | 45% | i | nt | nt
O=S(=O)(Nc1ccc(-c2csc(-c3ccccc3)n2)cc1)c1ccc(F)cc1 | 16µM* | ? | 3% | ? | 12% | -1%
O=C(NC(=S)N1CCN(Cc2ccc3c(c2)OCO3)CC1)c1cccc(Br)c1 | 11% | 7.3µM* | -30% | ? | 0% | 0%
Nc1c(C(=O)N/N=C/c2ccccc2Cl)oc2nc(-c3ccccc3)cc(-c3ccco3)c12 | 8.2µM* | i | -6% | ? | 18µM* | ?
CC(NC(=O)CN1C(=O)COc2ccc(S(=O)(=O)N3CCCCCC3)cc21)c1ccccc1 (stereo not given) | nt | i | -18% | i | nt | nt
CCN(CC)CCCN(C(=O)c1cccs1)c1nc(-c2ccc(OC)cc2)cs1 | ? | 8.2µM* | -12% | ? | 18µM* | -7%
Cc1cccc(NC(=S)NNC(=O)c2csc(C(C)C)c2)c1 | ? | 21µM* | -24% | i | -2% | -1%
CN1CCN(S(=O)(=O)c2ccc(NC(=O)c3ccc(Br)o3)cc2)CC1 | 17% | 9.2µM* | -8% | i | -5% | -1%
COc1cccc(C2CC(=O)Nc3cc4c(cc32)OCCO4)c1OC (stereo not given) | nt | nt | 20% | nt | nt | nt
Oc1ccccc1N=Nc1nc(-c2ccccc2)c(-c2ccccc2)[nH]1 | ? | 0.92µM* | 3% | i | ? | -1%
COc1ccc(C(=O)Nc2ccc3nc(SCC(=O)N(C)c4ccccc4)sc3c2)cc1 | nt | ? | -18% | i | nt | nt
CCOc1ccccc1NC(=O)c1cc(S(=O)(=O)N2CCOCC2)ccc1C | 12% | ? | 16% | i | -4% | -2%
CCOC(=O)N/N=C/c1c(C)nn(-c2cccc(C(F)(F)F)c2)c1Cl | 2.6µM* | 2.6µM* | 22% | 2.1µM* | 5.8µM* | -1%
Cc1ccc(Cn2c(=N)c(C(=O)NC3CCCCC3)cc3c(=O)n4ccccc4nc32)cc1 | 2.6µM* | i | 11% | i | 2.3µM* | -1%
CCOCCCNC(=O)Cn1ncc2c([nH]c3ccccc32)c1=O | nt | i | 5% | i | nt | nt
CC1CCN2c3ccccc3CC3(C(=O)OC(C)(C)OC3=O)C2C1 (stereo not given) | nt | i | -7% | i | nt | nt
CCOC(=O)N1CCN(Cc2ccc(O)c3ncccc23)CC1 | 21µM* | i | -14% | ? | 5.8µM* | 0%
